# Results filed as inconclusive are left out. Entries that show only a call come without a potency. Calls of active or inactive are those of the source. The call rests on the fitted dose curve; in most records, active means well fitted inhibition curve with a large enough effect; inconclusive means small, poorly fitted or top-dose-only effect; inactive means flat fitted curve, though single readings scatter.
# Molecular target: Calcium and integrin-binding protein 1 (Homo sapiens) (UniProt Q99828)
# Sequence (Q99828 whole entry, looked up): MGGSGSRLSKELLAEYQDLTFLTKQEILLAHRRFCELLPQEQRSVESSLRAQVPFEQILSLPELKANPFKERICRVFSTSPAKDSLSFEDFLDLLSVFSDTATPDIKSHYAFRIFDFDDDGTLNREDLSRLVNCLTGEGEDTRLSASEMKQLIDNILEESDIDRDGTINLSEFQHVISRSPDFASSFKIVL
# Test: Primary qHTS for Identification of Calcium Integrin Binding Protein 1 (CIB1) Competitor (AID 1508620);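 further: GST tagged CIB1 binding a fluorescein labelled alphaIIb integrin peptide tracer; top concentration of the series differs between compounds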
# Settings: CIB1-GST / FITC-alphaIIb peptide fluorescence polarization; series mostly up to 114 µM
# Summary of the method: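 CIB1-GST (1 uM final) and compound incubated 15 min at room temperature before adding FITC-alphaIIb peptide tracer (100 nM final). Competition for binding read by fluorescence polarization (ex 480, em 540) after another 15 min at room temperature.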
row,Compound,Potency
1,O=C(O)c1ccccc1OC1=NS(=O)(=O)c2ccccc21,inactive
2,CC(=O)c1ccc(N2CCN(S(=O)(=O)c3ccc4[nH]c(=O)[nH]c4c3)CC2)cc1,inactive
3,O=S1(=O)N=C(Oc2cccc(-c3ccccc3)c2)c2ccccc21,inactive
4,COc1cccc(-c2ccc3ncnc(NCc4cc(C)cs4)c3c2)c1,inactive
5,Cc1cc(C)n2ncc(C(=O)Nc3cccc(C#N)c3)c2n1,inactive
6,Cc1cc2c(s1)c1cnn(Cc3ccccc3Cl)c(=O)c1n2C,inactive
7,Cc1cc(C)nc(NC(=S)N2CCN(c3ccc(N4CCCC4)nn3)CC2)c1,inactive
8,N#Cc1nc(NCC(F)F)nc(Nc2cc(F)cc(F)c2)n1,inactive
9,Cc1ccc(CN(C)c2ncnc3ccc(-c4ccc(C#N)n4C)cc23)o1,inactive
10,Cc1ccc(NC(=O)CN2C(=O)N/C(=C\c3cccn3-c3cccc(-c4nn[nH]n4)c3)C2=O)cc1,inactive
11,O=C1Cc2cc(S(=O)(=O)N3CCN(c4cccc(C(F)(F)F)c4)CC3)ccc2N1,inactive
12,COc1ccc(C2Nc3ccccc3C(=O)N2Cc2ccco2)cc1COc1c(C(C)C)cccc1C(C)C (configuration not stated),inactive
13,O=C(NCc1ccc(Cl)c(Cl)c1)Nc1nnc(-c2ccncc2)s1,inactive
14,COc1cc(NS(=O)(=O)c2ccc(C)cc2)c2ncccc2c1,inactive
15,CSc1ccc(CNc2ncnc3ccc(-c4c(C)noc4C)cc23)cc1,inactive
16,COc1ccc(C2Nc3ccccc3C(=O)N2Cc2ccccc2Cl)cc1COc1ccc(NC(C)=O)cc1 (configuration not stated),inactive
17,COC(=O)c1ccc2c(c1)S(=O)(=O)NC2=O,inactive

# Reference: PubChem BioAssay (NCATS)
